DT40 TDP1 CPT: growth inhibition of DT40 Tdp1-/-;hTDP1 cells with camptothecin (screen for TDP1 inhibitors); AID 686979; 12% of 420,000 active; chicken DT40 Tdp1-/-;hTDP1 cells + 20 nM CPT, ATP luminescence, 48 h; Potency, µM (titrated, usually from 46.2 µM), inactives show at the top dose activity change, negative = growth inhibition, hits mostly inhibitors; note: nearly all actives have a fitted effect of over 55% in size
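Chicken DT40 Tdp1-/- cells stably complemented with human TDP1 were seeded at 400 cells/well in medium containing 20 nM camptothecin, exposed to pin-transferred compounds, and grown at 37 °C for at least 48 hr. Viability was read as ATP luminescence.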
TDP1 cell noCPT: qHTS for Inhibitors of human tyrosyl-DNA phosphodiesterase 1 (TDP1): qHTS in cells in absence of CPT; DT40 Tdp1-/- hTDP1 cells, no CPT, ATP luminescence, 48 h; Potency, µM (doses to about 46.2 µM), without a hit: top-dose activity change, negative = growth inhibition, hits mostly inhibitors; 15% of 420,000 active; AID 686978, 2013; note: nearly all actives have a fitted effect of over 55% in size
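DT40 Tdp1-/-;hTDP1 cells, no CPT (DMSO vehicle only), 400 cells/well; compounds pin-transferred; ≥48 hr, 37 °C; CellTiter-Glo 30 min RT dark, luminescence read.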
RORgamma inh: ROR gamma (mouse) transcription inhibition; 5.4% of 310,000 active; Drosophila S2 Gal4-RORgamma UAS-luciferase reporter, 20 h; Potency, µM (doses to about 53.6 µM), for inactives: at the top dose activity change, negative = inhibition, most hits filed as inhibitors; P51450; note: nearly all actives have a fitted effect of over 60% in size
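A Gal4/UAS one-hybrid system in insect cells: metallothionein-promoter Gal4–ROR gamma fusion plus Photinus luciferase reporter. Copper sulfate 700 uM final, 20 hr ambient incubation, luminescent detection after 10 min with reagent.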
VP16 counter: inhibits Gal4-VP16 luciferase reporter, ROR gamma counter-screen; Drosophila S2 Gal4-VP16 UAS-luciferase, luminescence, 20 h; Potency, µM (series often up to 53.6 µM), without a hit: top-dose activity, negative = inhibition, hits mostly inhibitors; 3.5% of 310,000 active;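 note: Gal4-VP16 expression switched on by copper sulfate through the metallothionein promoter; nearly all actives have a fitted effect of over 50% in size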
ELG1 DNA repair: blocks ELG1-dependent DNA repair in HEK293T cells | HEK293T ELG1-luciferase reporter, luminescence, 16 h; DNA damage induced by 5-fluorouridine | Potency, µM (doses to about 46.1 µM), for inactives: top-dose activity change, negative = inhibition, usual class: inhibitors | 2.3% of 330,000 active; note: nearly all actives have a fitted effect of over 55% in size
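In this reporter screen, reduction of luminescence relative to DMSO vehicle indicated activity. Compounds and 5-fluorouridine were added together to 2,000 cells per well, incubated for 16 hr at 37 °C, then developed with ONE-Glo.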
12-LOX inh: blocks human arachidonate 12S-lipoxygenase; P18054; purified 12hLO, xylenol orange hydroperoxide absorbance; Potency, µM (highest dose often 108 µM), for inactives: top-dose activity change, negative = inhibition, usual class: inhibitors; 1.1% of 580,000 active; AID 1671190
Target sequence (P18054 whole entry, looked up): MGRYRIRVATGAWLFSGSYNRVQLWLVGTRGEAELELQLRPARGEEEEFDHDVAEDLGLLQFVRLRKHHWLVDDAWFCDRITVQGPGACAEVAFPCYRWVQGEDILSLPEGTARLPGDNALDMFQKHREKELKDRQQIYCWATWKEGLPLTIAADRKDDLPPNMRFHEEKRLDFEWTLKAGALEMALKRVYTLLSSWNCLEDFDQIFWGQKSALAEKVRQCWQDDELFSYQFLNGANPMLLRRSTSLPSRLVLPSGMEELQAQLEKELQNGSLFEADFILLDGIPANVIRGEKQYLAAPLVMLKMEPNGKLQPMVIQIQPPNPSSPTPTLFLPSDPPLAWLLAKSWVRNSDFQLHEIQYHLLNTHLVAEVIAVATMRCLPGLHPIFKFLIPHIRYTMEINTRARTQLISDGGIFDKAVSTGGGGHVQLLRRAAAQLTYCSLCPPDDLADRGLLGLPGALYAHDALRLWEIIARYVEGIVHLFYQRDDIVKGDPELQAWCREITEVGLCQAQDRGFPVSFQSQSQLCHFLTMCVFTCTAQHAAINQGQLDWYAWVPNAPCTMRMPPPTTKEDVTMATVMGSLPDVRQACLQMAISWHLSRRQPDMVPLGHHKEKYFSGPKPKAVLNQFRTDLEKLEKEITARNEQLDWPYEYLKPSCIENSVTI
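Hydroperoxide product was detected by ferrous iron/xylenol orange as the 573 to 405 nm absorbance ratio. Arachidonic acid at 40 uM (final) was turned over for 30 min at room temperature by 150 nM human 12hLO, pH 7.0 Hepes buffer, after 15 min compound preincubation.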
Active calls of the source: *. Only some compounds are listed: those with a hit (about 15% of all), similar ones and a draw of the others. Calls come from the whole dose curve; as a rule, active = well fitted curve in the direction sought with a large enough effect; inconclusive = small, poorly fitted or top-dose-only effect, or another doubt; inactive = no such curve, though single readings can be large; an effect the other way counts as inactive or inconclusive. % is set by controls: 0 for no effect and ±100 for the full control effect; potency is the fitted concentration of half-maximal effect.

For COc1ccc(OC)c(/C=N/n2c(C)nc3ccccc3c2=O)c1 the results were DT40 TDP1 CPT -5%, TDP1 cell noCPT -27% and 12-LOX inh -47%.
For CN(C)C(=O)Cc1ccccc1 the results were 12-LOX inh -1%.
`Cc1ccc(S(=O)(=O)CC(=O)N2CCN(c3cccc(C(F)(F)F)c3)CC2)cc1` gave DT40 TDP1 CPT 16µM*, TDP1 cell noCPT 21µM*, RORgamma inh inconclusive, VP16 counter -14%, ELG1 DNA repair -9% and 12-LOX inh -28%.
Screening Cn1cc(CN2CCCC(C(=O)Nc3ccc(-c4cccc(F)c4)cc3)C2)cn1 (configuration not stated) returned DT40 TDP1 CPT 21µM*, TDP1 cell noCPT 12µM*, RORgamma inh -11%, VP16 counter -20%, ELG1 DNA repair inconclusive and 12-LOX inh -11%.
COCCn1c(=S)[nH]c2cc(C(=O)N3CCN(c4ccc(F)cc4)CC3)ccc2c1=O was read as DT40 TDP1 CPT -22%, TDP1 cell noCPT inconclusive, RORgamma inh inconclusive, VP16 counter inconclusive, ELG1 DNA repair -5% and 12-LOX inh 11%.
Screening N#CCC(=O)N/N=C/c1ccc(N2N=C(c3ccccc3)CC2c2ccccc2)cc1 (configuration not stated) returned DT40 TDP1 CPT 23µM*, TDP1 cell noCPT 18µM*, RORgamma inh -42%, VP16 counter 2%, ELG1 DNA repair inconclusive and 12-LOX inh -17%.
`CNC(=O)c1sc(N2N=C3/C(=C/c4ccccc4)CCCC3C2c2ccccc2)nc1C` (configuration not stated) gave DT40 TDP1 CPT inconclusive, TDP1 cell noCPT 13µM*, RORgamma inh 16%, VP16 counter -20%, ELG1 DNA repair inconclusive and 12-LOX inh 1%.
For Cn1c(=O)c2cc(C(=O)NCCCN3CCN(c4cccc(Cl)c4)CC3)sc2c2ccccc21 the results were DT40 TDP1 CPT inconclusive, TDP1 cell noCPT 2.9µM* and 12-LOX inh inconclusive.
For CC(=O)/C=C/c1ccccc1Oc1c(F)c(F)nc(F)c1F the results were DT40 TDP1 CPT inconclusive, TDP1 cell noCPT 26µM*, RORgamma inh inconclusive, VP16 counter 27%, ELG1 DNA repair inconclusive and 12-LOX inh -3%.
For CC1(C(=O)Nc2cccc3ncccc23)CCN1C(=O)CCc1ccccc1 (configuration not stated) the results were DT40 TDP1 CPT inconclusive, TDP1 cell noCPT inconclusive and 12-LOX inh 5%.
`O=c1c2ccccc2nc(COc2ccccc2)n1/N=C/c1ccco1` gave DT40 TDP1 CPT inconclusive, TDP1 cell noCPT 15µM*, RORgamma inh inconclusive, VP16 counter -23%, ELG1 DNA repair inconclusive and 12-LOX inh -10%.
CC(NC(=O)c1ccc([N+](=O)[O-])o1)C1CC2CCC1C2 (configuration not stated) was read as DT40 TDP1 CPT 21µM*, TDP1 cell noCPT inconclusive and ELG1 DNA repair -12%.
`CCOC(=O)c1c(C)c(C(=O)Nc2ccc(C)c(F)c2)c(C)n1C` gave 12-LOX inh 2%.
For Clc1ccc(CN2C3=NCCN3c3ccccc32)c(Cl)c1 the results were 12-LOX inh 28%.
